Data published in PubChem BioAssay (NCATS).
Results filed as inconclusive are left out. Active and inactive are the calls of the source. Calls come from the whole dose curve; as a rule, active = well fitted inhibition curve with a large enough effect; inconclusive = small, poorly fitted or top-dose-only effect; inactive = flat fitted curve, though single readings scatter. *1 amine or outer side, *2 acyl side, *3 side chain or, on linkers, in order; H or OH if unused. Where a SMILES comes first, the peptide text is derived from it. Bridges are numbered along the chain shown (N, C = ends). [ ]: non-standard residue; d: D form. The star is where a group is joined. ξ: configuration not given here. ξhTyr(3S-OH,4S-OH,3'-OSO3H) = NC(C(=O)O)[C@H](O)[C@@H](O)c1ccc(O)c(OS(=O)(=O)O)c1; Orn(4R-OH,5R-OH) = O=C([C@H](C[C@@H](O)[C@@H](O)N[*:3])N[*:1])[*:2]; X2 = CCCCCOc1ccc(-c2cc(-c3ccc(C(=O)*)cc3)no2)cc1; X3 = C[C@H]1CN([*:1])C(C(=O)[*:2])[C@H]1O; ξGln(3R-OH) = NC(=O)C[C@@H](O)C(N)C(=O)O; ξPro(4R-OH) = O=C(O)C1C[C@@H](O)CN1; ξThr(3R) = C[C@@H](O)C(N)C(=O)O

Assays:
Experiment in all cases: Cytotoxic Profiling of Annotated Libraries Using Quantitative High-Throughput Screening (AID 1296008); note: nearly all actives have a fitted effect of over 60% in size
Conditions in all cases: Five cell lines viability, CellTiter-Glo ATP luminescence, 48-72 h; max response: hits give low values
CRL-7250 = normal cell line; tested on: CRL-7250
How it was run: (§1)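 Compounds were pin-transferred onto cells and incubated 48 or 72 hr at 37 degree Celsius, 95% humidity. CellTiter-Glo was added, plates sat 10 min at room temperature, then ATP-coupled luminescence was imaged as the viability read-out.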

HEK293 = tested on: HEK293
How it was run: as §1

HaCat = tested on: HaCat
How it was run: as §1

KB-3-1 = tested on: KB-3-1
How it was run: as §1

NIH3T3 = tested on: NIH3T3
How it was run: as §1

Measured: max response
% is set by controls: 0 for no effect and ±100 for the full control effect.

O=C(O)[C@H]1Cc2ccccc2CN1
inactive: CRL-7250 1.62% | HEK293 4.72% | HaCat | KB-3-1 0.759% | NIH3T3 4.47%

C=C1CC2C(C)(CCC(=O)O)C(C(C)(C)O)CCC2(C)C2(C(=O)OC)C(=O)C(C)(O)C(=O)C12C (stereo not given)
inactive: CRL-7250 -12.5% | HEK293 -13.4% | HaCat | KB-3-1 1.2% | NIH3T3 0.874%

C[C@@H]1C(=O)O[C@H](C)[C@H]1C[C@@H](O)[C@](C)(O)[C@H]1CC[C@@]2(O)C3=CC(=O)[C@@H]4C[C@@H](O)[C@@H](O)C[C@]4(C)C3CC[C@]12C (stereo not given in full)
inactive: CRL-7250 -1.86% | HEK293 | HaCat -25% | KB-3-1 8.3% | NIH3T3 1.28%

CC(NC(=O)[C@H](Cc1ccccc1)NC(=O)OCc1ccccc1)C(=O)CF (stereo not given in full)
inactive: CRL-7250 | HEK293 -1.18% | HaCat | KB-3-1 | NIH3T3 2.43%

C[C@@H]1O[C@@H](OC[C@H]2O[C@@H](OCc3ccccc3)[C@H](O)[C@@H](O)[C@@H]2O)[C@H](O)[C@H](O)[C@H]1O
inactive: CRL-7250 | HEK293 -5.01% | HaCat | KB-3-1 -7.21% | NIH3T3 0.0365%

CCCCCOc1ccc(-c2cc(-c3ccc(C(=O)N[C@H]4C[C@@H](O)[C@@H](O)NC(=O)C5[C@@H](O)[C@@H](C)CN5C(=O)C([C@H](O)CC(N)=O)NC(=O)C([C@H](O)[C@@H](O)c5ccc(O)c(OS(=O)(=O)O)c5)NC(=O)C5C[C@@H](O)CN5C(=O)C([C@@H](C)O)NC4=O)cc3)no2)cc1 (stereo partly drawn) (X2-[Orn(4R-OH,5R-OH)][ξThr(3R)][ξPro(4R-OH)][ξhTyr(3S-OH,4S-OH,3'-OSO3H)][ξGln(3R-OH)][X3]; lactam 1-C)
inactive: CRL-7250 | HEK293 -7.85% | HaCat | KB-3-1 | NIH3T3 3.77%
